# Measurements reported in PMC7862700, “An all-to-all approach to the identification of sequence-specific readers for epigenetic DNA modifications on cytosine”.
# Legend:
# Assay in all cases: DAPPL (digital affinity profiling via proximity ligation, sequencing); 10 mM Tris-HCl pH 7.5, 50 mM NaCl, 1 mM DTT, 4% glycerol, room temperature, 30 min; GST-TFs on glutathione beads, 16-mer random dsDNA library, 0.1% formaldehyde crosslink after washing; high values mean tight binding
# Conditions in all cases: protein: recombinant; tags: N-terminal GST; dsDNA, one strand shown
# ERF = target: T1, ERF (Homo sapiens, UniProt P50548 1-548)
# T1 sequence: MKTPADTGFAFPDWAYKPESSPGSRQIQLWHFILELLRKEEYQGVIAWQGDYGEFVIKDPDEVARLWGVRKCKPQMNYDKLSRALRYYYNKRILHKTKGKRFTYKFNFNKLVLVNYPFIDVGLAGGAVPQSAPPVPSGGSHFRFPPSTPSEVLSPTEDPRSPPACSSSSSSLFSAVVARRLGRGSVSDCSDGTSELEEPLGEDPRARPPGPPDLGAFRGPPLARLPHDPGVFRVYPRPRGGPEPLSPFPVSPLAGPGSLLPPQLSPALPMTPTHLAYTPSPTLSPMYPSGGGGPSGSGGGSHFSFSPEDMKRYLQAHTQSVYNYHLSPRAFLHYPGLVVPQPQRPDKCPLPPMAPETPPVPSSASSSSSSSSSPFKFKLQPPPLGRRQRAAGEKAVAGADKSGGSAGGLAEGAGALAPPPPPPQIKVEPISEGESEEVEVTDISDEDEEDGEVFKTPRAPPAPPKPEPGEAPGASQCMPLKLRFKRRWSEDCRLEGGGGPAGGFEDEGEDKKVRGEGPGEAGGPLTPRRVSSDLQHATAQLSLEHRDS
# Outline: (§1)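 Each value of binding signal is a hexamer's read frequency for a factor divided by the same hexamer's frequency in the tag-only sample. Barcoded, bead-captured GST fusions of human transcription factors made in yeast were pooled with that sample and incubated with 200 nmole of a random double-stranded 16-mer DNA library in Tris/NaCl/DTT/glycerol buffer at room temperature for 30 min. Washing, 0.1% formaldehyde crosslinking, proximity ligation, PCR and Illumina NextSeq500 sequencing followed.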
# ETV3L = target: T2, ETV3L (Homo sapiens, UniProt Q6ZN32 1-361)
# T2 sequence: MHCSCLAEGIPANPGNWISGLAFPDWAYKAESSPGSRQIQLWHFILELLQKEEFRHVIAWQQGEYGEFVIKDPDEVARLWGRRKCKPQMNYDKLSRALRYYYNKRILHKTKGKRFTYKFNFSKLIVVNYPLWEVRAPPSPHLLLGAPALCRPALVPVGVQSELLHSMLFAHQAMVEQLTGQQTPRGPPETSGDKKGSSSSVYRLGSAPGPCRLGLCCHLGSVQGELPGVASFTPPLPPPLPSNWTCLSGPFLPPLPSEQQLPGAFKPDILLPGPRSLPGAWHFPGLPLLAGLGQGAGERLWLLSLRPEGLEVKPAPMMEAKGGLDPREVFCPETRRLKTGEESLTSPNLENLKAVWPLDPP
# Outline: as §1
# ETS2 = target: T3, ETS2 (Homo sapiens, UniProt P15036 1-469)
# T3 sequence: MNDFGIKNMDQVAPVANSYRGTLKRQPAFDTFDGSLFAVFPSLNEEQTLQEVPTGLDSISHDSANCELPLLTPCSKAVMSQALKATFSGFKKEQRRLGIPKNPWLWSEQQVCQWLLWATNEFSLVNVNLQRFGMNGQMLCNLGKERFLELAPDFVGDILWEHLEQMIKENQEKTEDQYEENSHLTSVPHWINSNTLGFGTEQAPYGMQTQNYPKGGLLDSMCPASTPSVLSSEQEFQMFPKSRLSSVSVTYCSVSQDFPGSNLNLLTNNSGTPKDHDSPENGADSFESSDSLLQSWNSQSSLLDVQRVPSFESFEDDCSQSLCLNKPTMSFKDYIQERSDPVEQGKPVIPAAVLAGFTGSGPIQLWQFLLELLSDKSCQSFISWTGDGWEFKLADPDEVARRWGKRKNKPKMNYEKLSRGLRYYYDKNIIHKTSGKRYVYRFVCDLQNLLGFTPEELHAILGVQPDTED
# Outline: as §1
# SPDEF = target: T4, SPDEF (Homo sapiens, UniProt O95238 1-335)
# T4 sequence: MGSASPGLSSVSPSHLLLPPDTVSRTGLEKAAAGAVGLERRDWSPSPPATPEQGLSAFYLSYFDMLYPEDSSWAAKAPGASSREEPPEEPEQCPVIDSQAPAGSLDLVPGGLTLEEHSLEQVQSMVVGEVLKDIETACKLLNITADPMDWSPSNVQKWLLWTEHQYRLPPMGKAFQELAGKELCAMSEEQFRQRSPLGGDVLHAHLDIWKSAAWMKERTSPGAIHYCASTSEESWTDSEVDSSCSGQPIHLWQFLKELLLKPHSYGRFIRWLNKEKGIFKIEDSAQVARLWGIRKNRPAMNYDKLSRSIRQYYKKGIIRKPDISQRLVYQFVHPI
# Outline: as §1
# ETV7 = target: T5, ETV7 (Homo sapiens, UniProt Q9Y603 1-341)
# T5 sequence: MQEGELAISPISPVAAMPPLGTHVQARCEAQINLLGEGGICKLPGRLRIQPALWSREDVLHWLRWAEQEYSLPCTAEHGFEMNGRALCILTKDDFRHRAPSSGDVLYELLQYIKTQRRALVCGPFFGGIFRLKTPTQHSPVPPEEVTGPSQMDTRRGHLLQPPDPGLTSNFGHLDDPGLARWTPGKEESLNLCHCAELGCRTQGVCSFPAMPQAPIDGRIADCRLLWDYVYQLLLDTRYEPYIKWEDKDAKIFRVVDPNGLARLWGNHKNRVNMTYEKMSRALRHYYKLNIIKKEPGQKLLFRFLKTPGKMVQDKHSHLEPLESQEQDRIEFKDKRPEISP
# Outline: as §1
# ELF5 = target: T6, ELF5 (Homo sapiens, UniProt Q9UKW6-2 1-255)
# T6 sequence: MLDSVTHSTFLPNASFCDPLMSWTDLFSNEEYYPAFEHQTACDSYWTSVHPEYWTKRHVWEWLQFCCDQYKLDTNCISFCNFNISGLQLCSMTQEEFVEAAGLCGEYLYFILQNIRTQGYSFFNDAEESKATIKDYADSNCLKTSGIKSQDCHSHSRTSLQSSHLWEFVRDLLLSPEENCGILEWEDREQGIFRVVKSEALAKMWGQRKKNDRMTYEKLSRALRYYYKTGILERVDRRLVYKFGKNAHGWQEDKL
# Outline: as §1
# ETV3 = target: T7, ETV3 (Homo sapiens, UniProt P41162-2 1-143)
# T7 sequence: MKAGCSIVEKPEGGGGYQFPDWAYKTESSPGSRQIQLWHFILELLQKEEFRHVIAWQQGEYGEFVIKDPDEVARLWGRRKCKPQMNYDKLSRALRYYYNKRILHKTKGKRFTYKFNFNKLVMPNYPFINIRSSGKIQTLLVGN
# Outline: as §1
# ETV6 = ETV6 (Homo sapiens, UniProt P41212 1-452)
# ETV6, sequence (P41212 whole entry): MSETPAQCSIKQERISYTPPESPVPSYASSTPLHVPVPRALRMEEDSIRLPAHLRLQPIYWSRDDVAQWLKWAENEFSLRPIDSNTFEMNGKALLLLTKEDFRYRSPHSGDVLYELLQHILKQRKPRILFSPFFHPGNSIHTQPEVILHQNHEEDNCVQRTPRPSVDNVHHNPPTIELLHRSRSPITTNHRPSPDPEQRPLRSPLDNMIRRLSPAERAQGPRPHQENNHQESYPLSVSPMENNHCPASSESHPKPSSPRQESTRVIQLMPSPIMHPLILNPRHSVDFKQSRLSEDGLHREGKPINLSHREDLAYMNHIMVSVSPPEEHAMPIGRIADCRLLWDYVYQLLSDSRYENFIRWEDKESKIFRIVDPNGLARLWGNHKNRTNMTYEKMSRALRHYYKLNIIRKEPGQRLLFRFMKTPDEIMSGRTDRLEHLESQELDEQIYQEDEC
# Outline: as §1
Sequence,binding signal (ERF),binding signal (ETV3L),binding signal (ETS2),binding signal (SPDEF),binding signal (ETV7),binding signal (ELF5),binding signal (ETV3),binding signal (ETV6)
ACGACA,"1.11 fold enrichment (6-mer frequency, TF over GST control)","1.12 fold enrichment (6-mer frequency, TF over GST control)","1.12 fold enrichment (6-mer frequency, TF over GST control)","1.26 fold enrichment (6-mer frequency, TF over GST control)","1.05 fold enrichment (6-mer frequency, TF over GST control)","1.18 fold enrichment (6-mer frequency, TF over GST control)","1.08 fold enrichment (6-mer frequency, TF over GST control)","1.22 fold enrichment (6-mer frequency, TF over GST control)"
TACATC,"1.63 fold enrichment (6-mer frequency, TF over GST control)","1.55 fold enrichment (6-mer frequency, TF over GST control)","1.66 fold enrichment (6-mer frequency, TF over GST control)","2.97 fold enrichment (6-mer frequency, TF over GST control)","1.59 fold enrichment (6-mer frequency, TF over GST control)","1.81 fold enrichment (6-mer frequency, TF over GST control)","1.68 fold enrichment (6-mer frequency, TF over GST control)","1.57 fold enrichment (6-mer frequency, TF over GST control)"
AACAGG,"1.16 fold enrichment (6-mer frequency, TF over GST control)","1.15 fold enrichment (6-mer frequency, TF over GST control)","1.13 fold enrichment (6-mer frequency, TF over GST control)","1.31 fold enrichment (6-mer frequency, TF over GST control)","1.15 fold enrichment (6-mer frequency, TF over GST control)","1.24 fold enrichment (6-mer frequency, TF over GST control)","1.25 fold enrichment (6-mer frequency, TF over GST control)","1.29 fold enrichment (6-mer frequency, TF over GST control)"
GTTCAT,"1.11 fold enrichment (6-mer frequency, TF over GST control)","1.16 fold enrichment (6-mer frequency, TF over GST control)","1.16 fold enrichment (6-mer frequency, TF over GST control)","1.18 fold enrichment (6-mer frequency, TF over GST control)","1.05 fold enrichment (6-mer frequency, TF over GST control)","1.1 fold enrichment (6-mer frequency, TF over GST control)","1.1 fold enrichment (6-mer frequency, TF over GST control)","1.17 fold enrichment (6-mer frequency, TF over GST control)"
